# Source: the supplement of paper PMC11732987, “Enantioselective OTUD7B fragment discovery through chemoproteomics screening and high-throughput optimisation” (Communications Chemistry, 2025)
# Biological target: T1, VCPIP1 (UniProt Q96JH7)
# T1 sequence (whole entry): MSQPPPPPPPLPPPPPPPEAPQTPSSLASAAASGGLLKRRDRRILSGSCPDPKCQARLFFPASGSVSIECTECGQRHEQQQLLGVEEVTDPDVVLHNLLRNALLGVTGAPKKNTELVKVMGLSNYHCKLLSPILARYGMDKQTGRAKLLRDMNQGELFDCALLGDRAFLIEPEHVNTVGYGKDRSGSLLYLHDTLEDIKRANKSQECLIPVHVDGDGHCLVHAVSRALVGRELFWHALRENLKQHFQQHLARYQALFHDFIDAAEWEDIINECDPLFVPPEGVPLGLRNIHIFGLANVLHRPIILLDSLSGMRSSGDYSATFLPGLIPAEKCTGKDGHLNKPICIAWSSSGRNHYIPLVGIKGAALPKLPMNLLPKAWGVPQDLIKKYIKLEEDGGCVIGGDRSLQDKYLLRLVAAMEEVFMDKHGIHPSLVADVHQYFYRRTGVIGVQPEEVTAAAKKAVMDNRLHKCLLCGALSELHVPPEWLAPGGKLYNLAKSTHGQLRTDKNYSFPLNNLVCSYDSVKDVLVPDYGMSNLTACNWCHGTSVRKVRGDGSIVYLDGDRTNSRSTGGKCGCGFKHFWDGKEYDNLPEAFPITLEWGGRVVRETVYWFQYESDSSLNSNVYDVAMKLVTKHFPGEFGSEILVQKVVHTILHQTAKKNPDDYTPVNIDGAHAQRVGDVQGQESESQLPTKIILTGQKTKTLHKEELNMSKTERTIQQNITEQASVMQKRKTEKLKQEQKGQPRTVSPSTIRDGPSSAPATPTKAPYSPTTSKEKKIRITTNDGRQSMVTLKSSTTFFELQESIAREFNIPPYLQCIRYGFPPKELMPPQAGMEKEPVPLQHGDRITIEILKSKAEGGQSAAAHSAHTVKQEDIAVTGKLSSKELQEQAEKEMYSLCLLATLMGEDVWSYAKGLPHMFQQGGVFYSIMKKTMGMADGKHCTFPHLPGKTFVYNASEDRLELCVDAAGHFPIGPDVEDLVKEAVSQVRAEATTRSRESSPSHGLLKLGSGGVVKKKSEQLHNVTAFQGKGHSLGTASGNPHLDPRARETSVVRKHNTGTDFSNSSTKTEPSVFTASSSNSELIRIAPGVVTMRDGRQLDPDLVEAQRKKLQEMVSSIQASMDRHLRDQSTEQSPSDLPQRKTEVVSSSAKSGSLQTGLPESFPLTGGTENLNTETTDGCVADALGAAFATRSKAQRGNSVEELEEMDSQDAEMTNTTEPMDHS
# Test: log2 ratio of Biotin-Ahx-Ub-VS probe labelling (fragment/DMSO); higher = less target engagement (more negative = stronger competition), active = hit call of the paper (q ≤ 0.05, log2 ratio ≤ -1)
# Details: compound concentration: 200 uM; treatment time: 3 h
# Protocol: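 Competitive ABPP in HEK293T cell lysate. Lysates were treated with each chloroacetamide fragment at 200 µM for 3 h, then with Biotin-Ahx-Ub-VS (0.5 µM, 1 h), NeutrAvidin-enriched and analysed by diaPASEF LC-MS/MS. Protein LFQ was median-normalised; average log2 ratio is fragment/DMSO from an unpaired t-test (n=3 treated, n=44 DMSO). Hits: q ≤ 0.05, log2 ratio ≤ -1, unique peptides ≥ 2.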
row,SMILES,log2 ratio of Biotin-Ahx-Ub-VS probe labelling
1,O=C(CCl)N1CCN2C(=O)CCC2C1 (stereo not given),-0.0347 (inactive)
2,COc1ccc(Cl)cc1NC(=O)CCl,-1.52 (active)
3,Cc1cccc(C)c1NC(=O)CCl,-0.74 (inactive)
4,Cc1ccc(CNC(=O)CCl)nc1C.Cl,-2.09 (active)
5,Cc1ccccc1CN(C)C(=O)CCl,-1.46 (active)
6,NC(=O)C1CCCN(C(=O)CCl)C1 (stereo not given),-0.167 (inactive)
7,Cc1conc1C1CN(C(=O)CCl)C1,-0.949 (inactive)
8,O=C(CCl)N1CCC(C(=O)N2CCCC2)CC1,-0.191 (inactive)
9,O=C(CCl)N1CCOCCC1c1ccccc1 (stereo not given),-0.265 (inactive)
10,O=C(CCl)NC(Cn1ccccc1=O)c1ccccc1 (stereo not given),-0.334 (inactive)
11,Cc1ccccc1OCC(=O)N1CCN(C(=O)CCl)CC1,-1.16 (active)
12,Cc1noc(C)c1CNC(=O)CCl,-1.8 (active)
13,O=C(CCl)N1CCOC(c2cccc(F)c2)C1 (stereo not given),-1.67 (active)
14,O=C(CCl)N1CCN(C(=O)Nc2ccccc2)CC1,-0.418 (inactive)
15,Cl.Cn1nc2c(c1CNC(=O)CCl)CCCC2,-1.63 (active)
16,Cc1ccc2nnc(CNC(=O)CCl)n2c1,-1.34 (active)
17,Cc1cc(Cl)ccc1NC(=O)CCl,-0.193 (inactive)
18,Cc1ccc(N2CCC(NC(=O)CCl)C2=O)cc1 (stereo not given),-2.9 (active)
19,Cl.O=C(CCl)N1CCN(Cc2ccccc2)CC1,-0.476 (inactive)
20,CN(CCc1ncc(Br)cn1)C(=O)CCl.Cl,-2.5 (active)

row,SMILES,log2 ratio of Biotin-Ahx-Ub-VS probe labelling
1,O=C(CCl)N1CCCC1c1ccsc1 (stereo not given),-1.07 (active)
2,O=C(CCl)NCc1ccc2c(c1)OCO2,-2 (active)
3,C/C(=C\CNC(=O)CCl)c1cnn(C)c1.Cl,-1.53 (active)
4,N#Cc1ccccc1N1CCN(C(=O)CCl)CC1,-1.53 (active)
5,O=C(CCl)N1CCOC(CCc2ccccc2)C1 (stereo not given),-2.79 (active)
6,O=C(CCl)N1CCc2sccc2C1,-0.819 (inactive)
7,Cc1ccc(N(CCC#N)C(=O)CCl)cc1C,-2.17 (active)
8,O=C(CCl)N1CCC[C@@H]1c1ccon1,-0.499 (inactive)
9,O=C(CCl)N1CCC(c2ccn[nH]2)C1 (stereo not given),-0.333 (inactive)
10,O=C(CCl)N1CCOC2(CCC2)CC1,-0.287 (inactive)
11,N#Cc1cnn(-c2ccccc2)c1NC(=O)CCl,-2.18 (active)
12,Cc1nc(CN2CCN(C(=O)CCl)CC2)cs1,-0.304 (inactive)
13,Cc1ccc(C)c(NC(=O)CCl)c1,-1.52 (active)
14,Cl.O=C(CCl)N1CCCC(c2ncc[nH]2)C1 (stereo not given),-0.387 (inactive)
15,CN(Cc1nc2ccccc2[nH]1)C(=O)CCl.Cl,-0.467 (inactive)
16,Cc1ccc(CN(CCO)C(=O)CCl)cc1,-0.862 (inactive)
17,CC1Cc2ccccc2N1C(=O)CCl (stereo not given),-1.3 (active)
18,CCN1C(=O)C2CN(C(=O)CCl)CCN2C1=O (stereo not given),0.103 (inactive)
19,O=C(CCl)Nc1cc(Cl)ccc1-n1cncn1,-1.26 (active)
20,Cl.Cn1cnc2cc(CNC(=O)CCl)ccc21,-1.11 (active)
